This is an account of results in PubChem BioAssay AID651814 (National Center for Advancing Translational Sciences (NCATS), 2012).

The campaign covered roughly 2,100 compounds. About 590 (28%) were called active. Inconclusive results (about 42%) are left out. Some of the results follow. Values without a mark were called inactive. Calls come from the whole dose curve; as a rule, active = well fitted inhibition curve with a large enough effect; inconclusive = small, poorly fitted or top-dose-only effect; inactive = flat fitted curve, though single readings scatter.
Potency is the fitted concentration of half-maximal effect.

The experiment deals with DNA dC->dU-editing enzyme APOBEC-3F (Homo sapiens) (UniProt Q8IUX4). Put plainly: qHTS for inhibitors of Vif-A3F interactions: Cherry picks.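 For max response: % of control where 0% means no effect; active compounds raise eYFP fluorescence by blocking Vif-driven A3F loss.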 Note: nearly all actives have a fitted effect of over 70% in size. The settings on record: HeLa A3F-eYFP + Vif (tagged APOBEC3F with the HIV-1 protein that degrades it), eYFP fluorescence, 24 h. The procedure, abridged: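 HeLa cells stably expressing A3F-eYFP plus Vif, cultured overnight, then exposed to compounds at several concentrations for 24 h at 37 deg C. Reduced Vif-driven degradation read as rising eYFP fluorescence (488 nm ex/500-530 nm em) by laser-scanning cytometry; MG132 as positive control.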
Chain of DNA dC->dU-editing enzyme APOBEC-3F (Homo sapiens) (Q8IUX4 whole entry, looked up): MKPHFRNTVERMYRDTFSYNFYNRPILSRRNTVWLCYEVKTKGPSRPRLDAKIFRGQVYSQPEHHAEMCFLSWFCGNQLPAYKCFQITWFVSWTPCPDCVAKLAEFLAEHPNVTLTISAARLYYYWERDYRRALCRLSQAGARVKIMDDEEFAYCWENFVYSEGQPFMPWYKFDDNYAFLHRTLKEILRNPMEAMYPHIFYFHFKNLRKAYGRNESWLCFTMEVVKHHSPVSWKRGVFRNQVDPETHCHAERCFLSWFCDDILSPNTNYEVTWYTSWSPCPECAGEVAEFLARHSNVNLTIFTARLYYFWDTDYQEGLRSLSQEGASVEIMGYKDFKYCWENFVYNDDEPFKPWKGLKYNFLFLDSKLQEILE
In the case of `COc1ccc(OC)c2sc(NC(=O)CCS(=O)(=O)c3ccccc3)nc12`, the max response is -17.2%. As for `CCc1cc(/C=C/c2ccnc3ccccc23)ccc1N(C)C`, the Potency is 14.6 µM (active).

Consider `Cc1cc(C)c2nccc(/C=C/c3ccc(N(C)C)cc3)c2c1`, for which the Potency is 10.3 µM (active). `NC(=O)c1ccc(NC(=O)C#Cc2ccccc2)cc1`: the max response is -20.2%. Regarding `O=C1c2ccccc2-c2nc3ccccc3cc21`, the max response is -23.6%. For the molecule `CCOc1ccccc1OCC(=O)N/N=C(\C)Cc1ccc(OC)cc1`, the max response was -18.5%. `CN(C)c1ccc(/C=C2\C(=N)N3N=C(CC(=O)N4CCCCC4)SC3=NC2=O)cc1`: the Potency was 16.4 µM (active). Turning to `Fc1ccc2nc3[nH]c4ccccc4c3nc2c1`, the Potency is 0.994 µM (active). For `Oc1ccc(-c2nc(-c3ccc(O)c(O)c3)cs2)cc1`, the Potency was 4.44 µM (active).

For `COc1ccc2nc3ccccc3nc2c1NC(=O)c1ccc(Br)cc1`, the Potency was 18.4 µM (active). With `COc1cc(OC)cc(C(=O)Nc2ccc(N3CCN(C(=O)c4cccs4)CC3)cc2)c1`, the max response is -11.5%.

As for `COc1cc(/C=C/c2ccnc3ccccc23)ccc1N(C)C`, the Potency was 9.2 µM (active). Take `COc1cc(/C=C2/CCC/C(=C\c3cc(O)c(OC)c(Cl)c3)C2=O)cc(Cl)c1O`: the Potency is 8.2 µM (active). Still for that read-out and setting: the result for `O=C(Nc1ccccc1-c1nc2ccccc2[nH]1)c1ccc(N2C(=O)CCC2=O)cc1` reads 18.4 µM (active). As for `COc1cc(/C=C2/CC/C(=C/c3ccc(O)c(OC)c3)C2=O)ccc1O`, the max response is -11.3%. On to `CC(=O)Oc1ccc(N2C(=O)c3cccc4c([N+](=O)[O-])ccc(c34)C2=O)cc1`, for which the max response was -15.1%. The same measure, in the same setting: to `C/C(=N\Nc1nccnc1Cl)c1ccc(Cl)c(Cl)c1` belongs 0.009%. As to `Cc1ccc(C)c(N2CCN(C(=O)c3cccn4c(=O)c5sccc5nc34)CC2)c1`, the max response was -29.7%. Regarding `CCOC(=O)C1C(=O)C=C(/C=C/c2ccc(N(C)C)cc2)CC1c1ccccc1` (configuration not stated), the Potency is 10.3 µM (active). For `C(=Cc1c[nH]c2ccccc12)c1ccc2ccccc2n1`, the Potency is 23.1 µM (active). Regarding `CCOC(=O)c1ccc(NC(=S)NC(=O)C2CCCC2)cc1`, the max response was -3.01%. With `CCOc1cc(C(=O)NN=C2CCCC2)cc(OCC)c1OCC`, the max response is -3.9%.

Regarding `CC(=O)Oc1cccc(N2C(=O)c3cccc4c([N+](=O)[O-])ccc(c34)C2=O)c1`, the Potency is 14 µM (active). With `Cc1cccc2cc(C#N)c(SCC(=O)N3CC(=O)Nc4ccccc43)nc12`, the Potency is 4.44 µM (active).

`C=CCSc1nc2sc3c(c2c(=O)n1CC)CCC3`: the max response is -3.63%. The same measure, in the same setting: the result for `Cc1sc2nc(SCC(=O)N3CCOCC3)[nH]c(=O)c2c1-c1ccccc1` reads -2.85%. For `Nc1nc(-c2cc(O)ccc2[N+](=O)[O-])cc(-c2ccccc2)c1[N+](=O)[O-]`, the Potency is 12.5 µM (active). `C/C(=N\NC(=O)c1cc(-c2ccncc2)nc2ccccc12)c1ccc(N2CCOCC2)cc1`: the max response is -14.9%. `N#Cc1c(C(F)(F)F)cc(-c2ccccc2)nc1SCc1nc(N)nc(N2CCOCC2)n1`: the Potency is 5.8 µM (active). `O=C(/C=C/c1ccncc1)c1cc(Cl)ccc1O`: the max response is 3.83%.

Regarding `O=C(NCc1cccc(F)c1)c1cccc2c1C(=O)c1ccc(N3CCCC3)cc1S2(=O)=O`, the Potency is 14 µM (active).

As to `CC(C)Cn1c(N)c(C(=O)COC(=O)c2ccc([N+](=O)[O-])o2)c(=O)n(C)c1=O`, the max response was 3.32%. As to `CNC(=S)N/N=C/c1ccc(N2CCOCC2)s1`, the max response is -10.3%. Regarding `CN1CCc2c(sc(NC(=O)CSc3ccc(F)cc3)c2-c2nc3ccccc3s2)C1`, the Potency is 7.31 µM (active).

Turning to `CCOc1cc(Br)cc(/C=C2\SC(=Nc3ccccc3)NC2=O)c1O`, the max response was -27.7%. With `COc1cccc(C(=O)c2sc3nc(-c4ccccc4)cc(C(F)(F)F)c3c2N)c1`, the Potency is 1.46 µM (active).

`O=c1[nH]c2ccccc2nc1/C=C/c1ccc(F)cc1`: the Potency was 14 µM (active). On the same count and under the same terms, to `CN(C)c1ccc(/C=C/c2nccc3ccccc23)cc1` belongs 18.4 µM (active); to `Nc1c(C(=O)Nc2nccs2)sc2nc(-c3cccs3)cc(C(F)(F)F)c12`, 8.86 µM (active); to `CC(C)OC(=O)c1c2c(n3ccccc13)C(=O)c1ccccc1C2=O`, 4.61 µM (active). On to `N#CCSc1ccccc1NC(=O)CN1C(=O)C2CC=CCC2C1=O` (configuration not stated), for which the Potency was 14 µM (active). Consider `Cc1ccc(S(=O)(=O)CCSc2nc(C)cc(C(F)(F)F)c2C#N)cc1`, for which the Potency is 15.8 µM (active). On to `Cc1ccc(C(=O)NCCn2c(N)c(C#N)c3nc4ccccc4nc32)cc1`, for which the Potency was 23.1 µM (active). On to `Cc1ccc(S(=O)(=O)N2CCN(C(=O)CSC(=S)N3CCCC3)CC2)c(C)c1`, for which the max response was 1.16%. The same measure, in the same setting: the result for `COc1cc(OC)c(C2Nc3cccc4cccc(c34)N2)c(OC)c1` reads -0.492%.

Consider `CC1CCN(c2ccc3c(c2)S(=O)(=O)c2cccc(C(=O)NCc4cccc(F)c4)c2C3=O)CC1`, for which the Potency is 14 µM (active).

As to `O=c1[nH]c2ccccc2n2c(C(F)(F)F)nnc12`, the max response was -23.2%. On to `COc1cc2nc(/C=C/c3ccc(N(C)C)cc3)sc2cc1SC`, for which the Potency is 20.6 µM (active). For the molecule `O=C(NC(=S)N1CCc2ccccc21)c1ccco1`, the max response was -0.232%. Turning to `Cc1ccc(O)c(NC(=O)c2cc(-c3ccccc3O)no2)c1`, the Potency was 18.4 µM (active). Regarding `Fc1ccc(-c2cnn3c(-c4cccs4)ccnc23)cc1`, the Potency is 4.98 µM (active). As for `COc1cccc(/C(O)=C/c2nc3ccc(C(=O)NCCc4cccc(C)c4)cc3[nH]c2=O)c1`, the Potency was 11.6 µM (active). As for `OCCCn1c(C2CCCN2c2nc(-c3ccc(Cl)cc3)cs2)nc2cc(Cl)c(Cl)cc21` (configuration not stated), the max response was -3.45%.

Take `O=C1/C(=C/c2ccc(O)cc2)SC(=S)N1CC1CCCO1` (configuration not stated): the max response is 5.6%. Same read-out and setting: to `CC(=O)Nc1cccc(-c2ccnc3c2CC(C(=O)Nc2ccc(Cl)cc2)O3)c1` (configuration not stated) belongs -18.1%. In the case of `COC1=C(OC)C(=O)C(Sc2ccc3ccccc3c2)=CC1=O`, the max response was -9.94%. Turning to `O=C(NCCc1ccccc1Cl)c1ccc(Cn2c(=O)c3cccn3c3cccnc32)cc1`, the Potency was 20.6 µM (active). Take `COc1ccc(C(=O)Nc2ccc3c(c2)N(C)C(=O)c2ccccc2S3)cc1OC`: the max response is -28.4%. As for `O=c1c2ccccc2nc(/C=C/c2ccc([N+](=O)[O-])o2)n1CCCO`, the Potency is 3.26 µM (active). For `CCN1CCc2nc3sc(C(=O)c4ccccc4)c(N)c3cc2C1`, the Potency was 16.4 µM (active). `COc1ccc(C(=O)/C=C/Nc2ccc([N+](=O)[O-])cc2C)c(OC)c1`: the Potency is 13 µM (active). Turning to `CCN(CC)S(=O)(=O)c1cc([N+](=O)[O-])ccc1N=Nc1c(O)[nH]c2ccccc12`, the Potency is 16.4 µM (active).

Turning to `CN(C)c1ccc(/C=C/c2nc3ccccc3c(=O)n2CCO)cc1`, the Potency is 20.6 µM (active). On to `CCc1ccc2nc(N(CCCN(C)C)C(=O)c3ccc(S(=O)(=O)N(C)C4CCCCC4)cc3)sc2c1`, for which the max response is -4.66%.

Consider `COC(=O)C1=C(Nc2ccc(C)cc2)C=C(C)C(C(=O)OC)C1c1cccc(OC)c1` (configuration not stated), for which the max response was -20.5%. Consider `Cc1ccc(N=C2NC(=O)/C(=C/c3cccn3C)S2)cc1`, for which the Potency is 9.94 µM (active). As to `COc1ccc2[nH]cc(/C=C/c3cc[n+](C)cc3)c2c1`, the Potency was 13 µM (active).

As to `CCOC(=O)c1sc2cc([N+](=O)[O-])cc(SCC(C)C)c2c1N`, the Potency was 2.06 µM (active). As for `Cc1cccc2cc3c(N)c(C(=O)N4CCOCC4)sc3nc12`, the Potency is 7.31 µM (active).

Turning to `Cc1ccc(NC(=O)C2CCN(S(=O)(=O)c3ccc(Cl)c(C(F)(F)F)c3)CC2)nc1`, the max response is 1.5%. Same read-out and setting: the result for `Cc1cc(/C=N/NC(=O)c2cc3ccccc3o2)c(C)n1C` reads -15.8%. In the case of `Cc1cc(NC(=O)Nc2nnc(N(C)Cc3ccccc3)s2)ccc1Br`, the max response was -0.38%. Turning to `CCCCCCN1C[C@H](O)[C@@H](n2cc(COC(=O)c3ccccc3)nn2)C[C@@H]1c1ccc(C)cc1`, the max response was -0.173%. Consider `N#Cc1ccccc1NC(=O)CSc1nc(-c2ccccc2)cc(C(F)(F)F)c1C#N`, for which the max response was -28.7%.

Consider `CCc1ccc(NC(=O)c2sc3nc(C)c(C(=O)Nc4ccc(C)cc4C)c(-c4ccco4)c3c2N)cc1`, for which the Potency is 23.1 µM (active). For the molecule `O=S(=O)(N=C1C=CC(=NS(=O)(=O)c2ccccc2)c2ccccc21)c1ccccc1`, the max response was -24.1%. For `CCOc1ccccc1N1CC(c2nc3ccccc3n2Cc2c(C)cc(C)cc2C)CC1=O` (configuration not stated), the max response was -7.39%. Regarding `CC1=C/C(=C\C=C(C#N)C#N)N(C)c2ccccc21`, the Potency was 2.31 µM (active).

Turning to `COc1cc(OC)c(/C=C/c2ccc3ccccc3[n+]2C)c(OC)c1`, the Potency was 5.17 µM (active).

For the molecule `C#CCSc1nc(-c2cccs2)ccc1C#N`, the max response is -28.5%. As for `N#C/C(=C\c1ccccc1[N+](=O)[O-])C(=O)NCc1ccccc1`, the max response is -6.74%. As to `O=c1c(Cl)c2oc3ccccc3nc-2c2ccccc12`, the Potency was 18.4 µM (active).

As for `CC(=O)c1c(C)[nH]c(C(=O)Nc2ccc(Cl)cc2F)c1C`, the max response was -17.7%. `N#Cc1c(C(F)(F)F)cc(-c2ccco2)nc1SCc1ccccn1`: the Potency is 10.3 µM (active). Consider `COc1cc(/C=C2/SC(=S)N(Cc3ccccc3)C2=O)cc(Cl)c1O`, for which the Potency is 4.44 µM (active). With `COc1ccc(N2C(=O)NC3CC2(C)Oc2ccccc23)cc1OC` (configuration not stated), the max response was -29.4%. Take `O=C(Nc1ccc(N2CCOCC2)cc1)c1cccc2ccccc12`: the max response is -29.2%. On to `CN1C(=O)/C(=C\c2ccc(N(C)C)cc2)OC1=S`, for which the Potency is 7.9 µM (active). For `Cc1sc(-c2cc3c([nH]c2=O)CC(c2ccccc2)CC3=O)nc1-c1ccc(Cl)cc1` (configuration not stated), the Potency is 1.84 µM (active).

Regarding `Cc1nc2c3cc(F)ccc3n(Cc3ccccc3F)c2s1`, the Potency was 14 µM (active). For `CCOC(=O)/C(=C/C1=CC(=C/N(C)C)/C(=O)O1)C(C)=O`, the max response is -9.79%. Turning to `CN1C(=O)C(O)(C2COC(C)(C)CC2=O)c2cc(Br)ccc21` (configuration not stated), the max response was -0.16%.
